The panel holds about 79,000 compounds, 15% with a hit somewhere; the sample as a whole holds those more often. Activity calls are given as the source filed them. Cut-off read from the data, not from the text of the source: active = growth inhibition above about 70%; inactive = the rest.
Experiments:
[1] = NCI Yeast Anticancer Drug Screen. Data for the rad52 strain (AID 147);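 note: 0% = growth of vehicle-treated control cultures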; conditions: S. cerevisiae rad52 mutant growth inhibition, stronger effect = higher value
Method in brief: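 Vehicle-treated cultures served as the reference for growth inhibition of compound-exposed yeast bearing a DNA repair mutation.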

[2] = NCI Yeast Anticancer Drug Screen. Data for the wt1 strain (AID 149);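 note: 0% = growth of vehicle-treated wt1 cultures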; conditions: S. cerevisiae wt1 strain (SPY 50644) growth inhibition, stronger effect = higher value
Method in brief: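 Using yeast strain wt1, compound-induced growth inhibition was determined against vehicle-treated cultures.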

[3] = NCI Yeast Anticancer Drug Screen. Data for the mgt1 strain (AID 153); conditions: S. cerevisiae mgt1 mutant growth inhibition, stronger effect = higher value
Method in brief: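 mgt1 strain exposed; growth vs vehicle control recorded as inhibition.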

[4] = NCI Yeast Anticancer Drug Screen. Data for the rad50 strain (AID 155);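 note: 0% = growth of vehicle-only cultures of the same strain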; conditions: S. cerevisiae rad50 strain growth inhibition, stronger effect = higher value
Method in brief: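 Relative growth inhibition (compound vs vehicle) was measured in yeast with a defined repair-gene alteration.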

[5] = NCI Yeast Anticancer Drug Screen. Data for the mec2-1 strain (AID 157); conditions: S. cerevisiae mec2-1 strain, stronger effect = higher value
Method in brief: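 Vehicle-treated cultures served as reference for growth inhibition of compound-exposed mec2-1 yeast.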

[6] = NCI Yeast Anticancer Drug Screen. Data for the rad14 strain (AID 159);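 note: 0% = growth of vehicle-treated control cultures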; conditions: S. cerevisiae rad14 strain growth inhibition, stronger effect = higher value
Method in brief: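 Screen for anticancer potential: a yeast strain altered in DNA damage repair is grown with compound, and reduced growth is quantified against vehicle controls.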

[7] = NCI Yeast Anticancer Drug Screen. Data for the sgs1 mgt1 strain (AID 161);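 note: 0% = growth of cultures given vehicle only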; conditions: S. cerevisiae sgs1 mgt1 strain, stronger effect = higher value
Method in brief: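 Genetically altered yeast, compound exposure, growth inhibition relative to vehicle.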

[8] = NCI Yeast Anticancer Drug Screen. Data for the CLN2oe strain (AID 163);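 note: 0% = growth of vehicle-only control cultures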; conditions: S. cerevisiae CLN2oe strain, stronger effect = higher value
Method in brief: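 Inhibition relative to vehicle-treated yeast is reported. Cells: strain with genetic alteration in cell-cycle control, grown with compound.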

[9] = NCI Yeast Anticancer Drug Screen. Data for the cln2 rad14 strain (AID 165);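 note: 0% = growth equal to vehicle treated cultures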; conditions: S. cerevisiae cln2 rad14 strain, stronger effect = higher value
Method in brief: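 Each compound was tested on cln2 rad14 yeast. Inhibition of growth was calculated against vehicle-exposed controls.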

[10] = NCI Yeast Anticancer Drug Screen. Data for the bub3 strain (AID 167); conditions: S. cerevisiae bub3 mutant strain, stronger effect = higher value
Method in brief: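 Screening used yeast with an engineered genetic alteration affecting cell cycle control. Compound-exposed cultures were compared with vehicle cultures, and reduced growth was taken as inhibition.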

[11] = NCI Yeast Anticancer Drug Screen. Data for the mlh1 strain (AID 171);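 note: 0% = growth of vehicle-treated control cultures of the same strain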; conditions: S. cerevisiae mlh1 strain growth inhibition, stronger effect = higher value
Method in brief: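 Vehicle-normalised growth inhibition of a repair- or checkpoint-altered yeast strain following compound treatment.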

[12] = NCI Yeast Anticancer Drug Screen. Data for the sgs1 strain (AID 173);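 note: 0% = growth of vehicle-only control cultures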; conditions: S. cerevisiae sgs1 mutant, stronger effect = higher value
Method in brief: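 Screen format: yeast with repair or checkpoint alterations, compound exposure, growth read relative to vehicle.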

[13] = NCI Yeast Anticancer Drug Screen. Data for the mlh1 rad18 strain (AID 175); conditions: S. cerevisiae mlh1 rad18 strain growth inhibition, stronger effect = higher value
Method in brief: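 Vehicle-treated cultures served as the reference for growth inhibition in a yeast strain carrying DNA damage repair alterations exposed to each compound.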

[14] = NCI Yeast Anticancer Drug Screen. Data for the rad18 strain (AID 177); conditions: S. cerevisiae rad18 mutant growth inhibition, stronger effect = higher value
Method in brief: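 Test articles were incubated with altered yeast defective in DNA damage repair. Results are given as inhibition of growth versus vehicle.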

[15] = NCI Yeast Anticancer Drug Screen. Data for the rad50EPP+ strain (AID 151);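 note: 0% = growth of vehicle-treated control cultures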; conditions: S. cerevisiae rad50 mutant strain, stronger effect = higher value
Method in brief: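 In this screen, rad50EPP+ yeast were exposed to compounds. Growth inhibition was scored against vehicle-treated controls.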

[16] = NCI Yeast Anticancer Drug Screen. Data for the wt2 strain (AID 169);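 note: 0% = growth of vehicle-treated yeast cultures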; conditions: S. cerevisiae wt2 strain growth inhibition, stronger effect = higher value
Method in brief: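 Inhibition of yeast growth was determined after compound treatment, normalised to controls receiving only vehicle.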

[17] = at 5.0 µM (retest, dose inferred, filed as 0.5)
[18] = at 50.0 µM (retest, dose inferred, filed as 5.0)

Measured: growth inhibition

CCO/C=C1\SC(=S)N(c2ccc(OCC)cc2)C1=O
active: [1]; at 100.0 µM 70% | [4]; [18] 79% | [4]; at 100.0 µM 72% | [5]; [18] 86% | [10]; [18] 73% | [10]; at 50.0 µM 72.2% | [13]; [18] 76%
inactive: [1]; at 1.2 µM 3% | [1]; at 3.7 µM -1% | [1]; at 11.0 µM 0% | [1]; at 33.0 µM 25% | [2]; at 1.2 µM -36% | [2]; at 3.7 µM -51% | [2]; at 11.0 µM -50% | [2]; at 33.0 µM -34% | [2]; at 100.0 µM -33% | [3]; at 1.2 µM -13% | [3]; at 3.7 µM -6% | [3]; at 11.0 µM -20% | [3]; at 33.0 µM 0% | [3]; at 100.0 µM 45% | [4]; at 1.2 µM -17% | [4]; at 3.7 µM -7% | [4]; [17] 41% | [4]; at 11.0 µM -3% | [4]; at 33.0 µM 36% | [4]; at 50.0 µM 29.7% | [5]; at 1.2 µM -43% | [5]; at 3.7 µM -35% | [5]; [17] 47% | [5]; at 11.0 µM -27% | [5]; at 33.0 µM -41% | [5]; at 50.0 µM 28.2% | [5]; at 100.0 µM 26% | [6]; at 1.2 µM -42% | [6]; at 3.7 µM -41% | [6]; at 11.0 µM -40% | [6]; at 33.0 µM -2% | [6]; at 100.0 µM 8% | [7]; [17] -7% | [7]; [18] 44% | [7]; at 50.0 µM 33.5% | [8]; at 1.2 µM -8% | [8]; at 3.7 µM -1% | [8]; at 11.0 µM 4% | [8]; at 33.0 µM 21% | [8]; at 100.0 µM 57% | [9]; [17] 26% | [9]; [18] 60% | [9]; at 50.0 µM 21.1% | [10]; at 1.2 µM -7% | [10]; at 3.7 µM -4% | [10]; [17] 9% | [10]; at 11.0 µM -9% | [10]; at 33.0 µM 32% | [10]; at 100.0 µM 58% | [11]; at 1.2 µM -8% | [11]; at 3.7 µM -12% | [11]; at 11.0 µM -18% | [11]; at 33.0 µM -14% | [11]; at 100.0 µM -10% | [12]; at 1.2 µM -35% | [12]; at 3.7 µM -39% | [12]; at 11.0 µM -34% | [12]; at 33.0 µM -33% | [12]; at 100.0 µM 32% | [13]; [17] 29% | [13]; at 50.0 µM 57.5% | [14]; at 1.2 µM -37% | [14]; at 3.7 µM -31% | [14]; at 11.0 µM -32% | [14]; at 33.0 µM -21% | [14]; at 100.0 µM 18%

CCCCCCCCN1COCC(COc2ccccc2C)OC1 (stereo unspecified)
inactive: [1]; at 1.2 µM -3% | [1]; at 3.7 µM 0% | [1]; at 11.0 µM 1% | [1]; at 33.0 µM 13% | [15]; at 1.2 µM -7% | [15]; at 3.7 µM -4% | [15]; at 11.0 µM -2% | [15]; at 33.0 µM 11% | [15]; at 100.0 µM 18% | [3]; at 1.2 µM -1% | [3]; at 3.7 µM -2% | [3]; at 11.0 µM 0% | [3]; at 33.0 µM 5% | [4]; at 1.2 µM -2% | [4]; at 3.7 µM -4% | [4]; [17] 0% | [4]; at 11.0 µM 3% | [4]; at 33.0 µM 5% | [4]; [18] 5% | [5]; at 1.2 µM -4% | [5]; at 3.7 µM -4% | [5]; [17] 3% | [5]; at 11.0 µM -6% | [5]; at 33.0 µM 2% | [5]; [18] -7% | [6]; at 1.2 µM 0% | [6]; at 3.7 µM 1% | [6]; at 11.0 µM 1% | [6]; at 33.0 µM 22% | [7]; [17] -1% | [7]; [18] 1% | [8]; at 1.2 µM -4% | [8]; at 3.7 µM 0% | [8]; at 11.0 µM -58% | [8]; at 33.0 µM 9% | [9]; [17] 20% | [9]; [18] 44% | [9]; at 50.0 µM 55.2% | [10]; at 1.2 µM -9% | [10]; at 3.7 µM -7% | [10]; [17] -25% | [10]; at 11.0 µM 5% | [10]; at 33.0 µM 15% | [10]; [18] 1% | [16]; at 1.2 µM -1% | [16]; at 3.7 µM 0% | [16]; at 11.0 µM 0% | [16]; at 33.0 µM 13% | [11]; at 1.2 µM -1% | [11]; at 3.7 µM 0% | [11]; at 11.0 µM 0% | [11]; at 33.0 µM -17% | [12]; at 1.2 µM -3% | [12]; at 3.7 µM -2% | [12]; at 11.0 µM 0% | [12]; at 33.0 µM 22% | [13]; [17] -8% | [13]; [18] -2% | [14]; at 1.2 µM -15% | [14]; at 3.7 µM -4% | [14]; at 11.0 µM 4% | [14]; at 33.0 µM 11%
active: [1]; at 100.0 µM 99% | [3]; at 100.0 µM 99% | [4]; at 50.0 µM 97.3% | [4]; at 100.0 µM 99% | [5]; at 50.0 µM 85.3% | [5]; at 100.0 µM 99% | [6]; at 100.0 µM 99% | [7]; at 50.0 µM 93.3% | [8]; at 100.0 µM 99% | [10]; at 50.0 µM 76.5% | [10]; at 100.0 µM 98% | [16]; at 100.0 µM 99% | [11]; at 100.0 µM 99% | [12]; at 100.0 µM 99% | [13]; at 50.0 µM 95% | [14]; at 100.0 µM 99%

CCCN=Cc1cc(Cc2ccc(O)c(C=NCCC)c2)ccc1O
active: [1]; at 1.2 µM 70% | [1]; at 3.7 µM 95% | [1]; at 11.0 µM 98% | [1]; at 33.0 µM 98% | [1]; at 100.0 µM 97% | [2]; at 3.7 µM 97% | [2]; at 11.0 µM 98% | [2]; at 33.0 µM 99% | [2]; at 100.0 µM 99% | [3]; at 3.7 µM 97% | [3]; at 11.0 µM 99% | [3]; at 33.0 µM 98% | [3]; at 100.0 µM 97% | [4]; at 1.2 µM 70% | [4]; at 3.7 µM 97% | [4]; [17] 93% | [4]; at 11.0 µM 99% | [4]; at 33.0 µM 99% | [4]; [18] 99% | [4]; at 50.0 µM 91% | [4]; at 100.0 µM 98% | [5]; at 1.2 µM 92% | [5]; at 3.7 µM 98% | [5]; [17] 99% | [5]; at 11.0 µM 99% | [5]; at 33.0 µM 98% | [5]; [18] 99% | [5]; at 50.0 µM 91.5%
inactive: [2]; at 1.2 µM 64% | [3]; at 1.2 µM 45%
